# What was measured:
# Conditions in all cases: concentration: 1 μM, replicates: in singlicate; n = 1
# CLK2 = system: CLK2
# CLK3 = system: CLK3
# CLK4 = system: CLK4
# CSF1R-autoinhibited = system: CSF1R-autoinhibited
# CSF1R = system: CSF1R
# CSK = system: CSK
# CSNK1A1L = system: CSNK1A1L
# CSNK1A1 = system: CSNK1A1
# CSNK1D = system: CSNK1D
# CSNK1E = system: CSNK1E
# CSNK1G1 = system: CSNK1G1
# CSNK1G2 = system: CSNK1G2
# CSNK1G3 = system: CSNK1G3
# CSNK2A1 = system: CSNK2A1
# CSNK2A2 = system: CSNK2A2
# CTK = system: T1, CTK
# T1 construct: gene MATK
# DAPK1 = system: DAPK1
# DAPK2 = system: DAPK2
# DAPK3 = system: DAPK3
# DCAMKL1 = system: T2, DCAMKL1
# T2 construct: gene DCLK1
# 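Also: KINOMEscan kinase panel screen.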
SMILES,%Inh (CLK2) [%],%Inh (CLK3) [%],%Inh (CLK4) [%],%Inh (CSF1R-autoinhibited) [%],%Inh (CSF1R) [%],%Inh (CSK) [%],%Inh (CSNK1A1L) [%],%Inh (CSNK1A1) [%],%Inh (CSNK1D) [%],%Inh (CSNK1E) [%],%Inh (CSNK1G1) [%],%Inh (CSNK1G2) [%],%Inh (CSNK1G3) [%],%Inh (CSNK2A1) [%],%Inh (CSNK2A2) [%],%Inh (CTK) [%],%Inh (DAPK1) [%],%Inh (DAPK2) [%],%Inh (DAPK3) [%],%Inh (DCAMKL1) [%]
O=C(Nc1n[nH]c2cc(-c3ccoc3)ccc12)C1CC1 [SB-738481],73,13,9,0,2,0,5,0,2,0,0,0,12,35,66,25,6,0,0,2
O=C(Nc1n[nH]c2nc(-c3ccc(O)cc3)ccc12)C1CC1 [SB-710363],21,10,15,0,0,0,10,0,0,12,0,0,9,64,87,30,76,0,32,0
CNC(=O)c1ccccc1Nc1nc(Nc2ccc(N3CCOCC3)cc2)ncc1Cl.Cl [GSK1576028],97.1,90,98.8,89,97.5,85,68,30,36,13,66,85,56,99.8,99.9,34,95,69,89,52
Cc1ccc(C(=O)Nc2ccc(Nc3ccnc4cc(-c5nccs5)ccc34)cc2O)cc1.Cl [GW494702],0,0,0,44,20,30,14,0,97.1,8,0,0,4,0,100,8,0,0,10,0
Nc1ncc(-c2cccnc2)c2scc(-c3ccc4c(c3)CCN4C(=O)Cc3ccccc3)c12 [GSK683281],0,19,18,5,99.2,23,21,4,13,35,32,9,58,77,28,9,0,0,27,20
CCn1c(-c2nonc2N)nc2c(C#CC(C)(C)O)nc(OC[C@H](N)c3ccccc3)cc21 [GSK943949],0,15,8,0,35,0,0,7,0,15,0,0,17,0,30,11,0,3,18,12
CC(=O)Nc1nc2cnc(Nc3cc(NC(=O)c4cccc(C5(C#N)CC5)c4Cl)ccc3C)nc2s1,0,0,10,15,99.4,41,23,0,0,0,0,0,0,0,0,52,0,0,0,23
CN1CCN(CCCNc2nccc(-c3c(-c4ccc(F)cc4)nn4cc(C(F)(F)F)ccc34)n2)CC1 [GW621581],15,0,22,0,0,0,12,83,90.6,92.9,0,0,16,0,0,0,0,0,100,0
Clc1ccc(-c2nn3ncccc3c2-c2ccnc(Nc3ccc4c(c3)OCCO4)n2)cc1 [GW829116],0,0,0,0,87,0,17,77,94,98.6,0,42,23,0,8,36,0,0,0,7
CC(C)c1nc(-c2cccc(NS(=O)(=O)c3c(F)cccc3F)c2F)c(-c2ccnc(Nc3ccc(N4CCOCC4)nc3)n2)s1 [GSK2008607],0,0,0,0,86,98,0,0,0,4,21,0,6,7,32,55,2,1,34,57
Cn1cc(-c2[nH]c3cc(NC(=O)[C@H](N)C4CCCCC4)cc4c3c2C=NNC4=O)cn1,16,13,55,49,100,71,3,24,14,11,0,0,2,68,77,0,99.8,98.7,99.7,46
CN(c1ccc(NC(=O)Nc2cc(C(F)(F)F)ccc2F)cc1)c1ccnc(Nc2ccc(S(N)(=O)=O)cc2)n1 [GW809893],13,0,16,0,25,9,9,15,0,1,5,0,18,13,0,23,0,0,0,3
C[C@@H](Oc1cc(-n2cnc3cc(-c4ccnc(NCCS(C)(=O)=O)c4)ccc32)sc1C(N)=O)c1ccccc1Cl [GSK907232],4,32,47,1,38,0,22,0,0,17,13,0,14,16,37,5,64,12,17,26
c1ccc(-c2cnc3nccnn23)cc1 [AH20685],0,0,11,14,0,0,0,0,11,0,0,5,0,0,0,0,0,0,0,0
C[C@@H]1CC[C@@H](C(=O)Nc2ccccc2)CN1c1cc(-c2ccc3c(N)n[nH]c3c2)nc(N)n1 [GSK2286062],13,0,16,10,0,0,6,0,20,0,13,8,14,54,7,0,0,23,20,7
COC(=O)Nc1nc2ccc(Oc3ccc(NC(=O)Nc4cc(C(F)(F)F)ccc4F)cc3)cc2n1C.Cl [GW692089],0,0,0,0,86,0,0,0,0,0,6,0,12,0,1,0,0,0,0,6
Cc1cccc(NC(=O)Nc2ccc(Oc3ncnc4ccn(C)c34)cc2)c1,0,0,8,48,99.9,0,0,0,0,11,0,10,5,0,0,0,0,0,0,45
COc1cccc(NC(=O)NC2CCN(c3ccnc(Nc4cc(OC)c(OC)c(OC)c4)n3)C2)c1 (stereo not shown) [GSK1379763],11,0,0,6,34,15,0,0,0,0,0,0,14,12,7,0,5,0,17,0
Cc1ccc(C(=O)N2CC[C@@H](O)C2)cc1-n1c(C)cc(OCc2ccc(F)cc2F)c(Br)c1=O,0,0,0,0,75,0,0,0,0,0,0,0,0,0,0,0,3,0,7,40
Cc1cccc(Nc2nc(N[C@H]3CCNC3)ncc2C(N)=O)c1.Cl [GSK2197149],71,37,33,0,87,0,78,75,67,86,14,11,15,52,0,13,69,51,22,16
